Structures are written as SMILES. About 2,200 (0.71%) of roughly 310,000 compounds showed an effect of 50% or more. The effect is printed as a negative number. The full list was thinned out, with strong results kept by preference.

The target of the assay is human ether-à-go-go-related gene (hERG) potassium channel (human, UniProt Q12809). Description: primary screen, population patch clamp on CHO cells stably expressing hERG; higher = less effect of the substance.
human ether-à-go-go-related gene (hERG) potassium channel, sequence (Q12809 whole entry, looked up): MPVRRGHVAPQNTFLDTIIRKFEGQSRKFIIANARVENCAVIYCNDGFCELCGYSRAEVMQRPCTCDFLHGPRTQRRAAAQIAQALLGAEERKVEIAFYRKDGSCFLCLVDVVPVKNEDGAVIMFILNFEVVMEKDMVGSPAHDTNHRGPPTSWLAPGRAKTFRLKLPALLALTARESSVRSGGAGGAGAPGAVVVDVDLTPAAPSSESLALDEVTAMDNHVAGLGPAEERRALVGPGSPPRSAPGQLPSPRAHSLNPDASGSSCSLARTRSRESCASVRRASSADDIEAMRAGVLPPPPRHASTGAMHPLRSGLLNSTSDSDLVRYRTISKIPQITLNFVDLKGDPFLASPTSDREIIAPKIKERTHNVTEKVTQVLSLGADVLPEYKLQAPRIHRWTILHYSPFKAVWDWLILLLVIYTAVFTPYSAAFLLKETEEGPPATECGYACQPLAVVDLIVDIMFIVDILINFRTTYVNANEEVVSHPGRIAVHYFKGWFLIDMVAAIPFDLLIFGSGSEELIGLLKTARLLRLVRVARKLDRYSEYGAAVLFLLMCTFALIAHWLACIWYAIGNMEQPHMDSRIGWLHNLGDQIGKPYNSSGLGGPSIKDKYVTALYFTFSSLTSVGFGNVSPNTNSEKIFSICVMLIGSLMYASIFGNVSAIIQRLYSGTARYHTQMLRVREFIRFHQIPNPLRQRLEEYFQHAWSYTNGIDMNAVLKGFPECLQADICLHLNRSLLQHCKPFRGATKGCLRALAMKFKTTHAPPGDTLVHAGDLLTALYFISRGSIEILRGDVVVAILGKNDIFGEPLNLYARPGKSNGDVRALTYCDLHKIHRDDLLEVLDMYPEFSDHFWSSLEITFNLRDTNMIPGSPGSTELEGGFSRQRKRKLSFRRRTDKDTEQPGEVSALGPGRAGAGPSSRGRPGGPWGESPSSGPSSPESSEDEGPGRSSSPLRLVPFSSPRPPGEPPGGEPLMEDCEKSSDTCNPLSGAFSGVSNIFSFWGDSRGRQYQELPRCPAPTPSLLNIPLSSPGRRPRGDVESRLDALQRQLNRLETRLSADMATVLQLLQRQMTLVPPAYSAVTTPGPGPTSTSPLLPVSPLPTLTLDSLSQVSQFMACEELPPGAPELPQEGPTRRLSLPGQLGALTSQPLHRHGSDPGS
Take `Cc1cccc(CN2CCC(C(=O)Nc3cccc(-c4cscn4)c3)CC2)n1`: the “hERG current change (%, negative = inhibition) at 1uM” value is given as -4.56%.
The same measure for `CCn1c2ccccc2c2cc(NC(=O)COC(=O)c3ccccc3O)ccc21`: 15%.
Take `Cc1ccc(CNC(=O)CSc2nc3c(sc4ccccc43)c(=O)n2CCCN2CCCC2)cc1`: the “hERG current change (%, negative = inhibition) at 1uM” value is -57.9%.
As to `Br.N=c1n(CCN2CCOCC2)c2ccccc2n1Cc1ccccc1Br`, the “hERG current change (%, negative = inhibition) at 1uM” value is given as -51.7%.
Next, `CSc1nnc2c3cc(C)ccc3n(Cc3ccccc3)c2n1`: 10.3%; `COc1ccc(NC(=O)c2cc([N+](=O)[O-])ccc2NC(=O)CNC2CCCCC2C)c(OC)c1` (centres unmarked): -78.8%.
Next, `COc1ccc(Cc2nnc(SCC(=O)Nc3ccc(C)c(Cl)c3)[nH]c2=O)cc1`: 5.51%; `Cc1ccc(-n2cccn2)c([C@@H]2C[C@H]3CN(C)C(=O)[C@]34CCCN24)c1`: -15%; `C/C=C1\COC(C(=O)NCc2ccncc2)(C(F)(F)F)C=C1C=C1CCCCC1` (centres unmarked): 12.8%.
Next, `O=C(Nc1c(C(=O)N2CCOCC2)oc2ccccc12)c1cccc([N+](=O)[O-])c1`: 11.4%.
Consider `O=C(NCC(=O)N1CCCCCC1)c1ccc(OC(F)F)cc1`, for which the “hERG current change (%, negative = inhibition) at 1uM” value came out at 10.4%.
Next, `Cc1ccc(/C=C(\NC(=O)c2ccc(C)cc2)C(=O)NCCCn2ccnc2)cc1`: -87%; `CCCCCCOc1ccc(CN2CCN(C)CC2)cc1`: -0.56%; `O=C(CNCCCO)Nc1cc(C(F)(F)F)cc(NC(=O)CNCCCO)c1Cl`: 9.02%.
The same measure for `CC(C)CN(C(=O)CSc1nnc2ccccn12)C1CCS(=O)(=O)C1` (centres unmarked): 8.69%; for `N=c1c(C(=O)NCC2CCCO2)cc2c(=O)n3ccccc3nc2n1Cc1ccccc1Cl` (centres unmarked): -46.8%.
Next, `COc1cc(C2SCCS2)cc(Br)c1Oc1ncccc1[N+](=O)[O-]`: 10.3%; `COc1ccccc1NC(=O)CN1CCN(CC(=O)Nc2ccc(OC)c(OC)c2)CC1`: 12%; `CN(CC1CCN(CCc2cccc(C(F)(F)F)c2)CC1)C(=O)c1ccc(F)cc1`: -60%.
For the molecule `O=C(c1cccc(C(F)(F)F)c1)C1CCCN(Cc2cccn2-c2ncccn2)C1` (centres unmarked), the “hERG current change (%, negative = inhibition) at 1uM” value is -105%.
The same measure for `COc1ccc(CNCc2c(F)cccc2F)cc1OC.O=C(O)C(=O)O`: 14.6%.
The same measure for `O=C(/C=C/c1ccc(Cl)cc1)N1CCN(Cc2ccccc2)CC1`: -12.8%; for `COc1ccccc1CCC(=O)Nc1nc2ccccc2[nH]1`: 18.7%.
The same measure for `CCCCC(=O)O[C@]1(C(=O)CO)CC[C@H]2[C@@H]3CCC4=CC(=O)CC[C@]4(C)[C@H]3[C@@H](O)C[C@@]21C`: 11.4%; for `C=C(C)CSc1nc(N)c2c(C)c(C)sc2n1`: 10.3%; for `O=C(CN(Cc1ccccc1)S(=O)(=O)c1ccc(Cl)cc1)NCC1CCCO1` (centres unmarked): 3.41%.
As for `Cc1cccc(C(=O)NCCCNC(=O)c2ccc(C)nc2)c1`, the “hERG current change (%, negative = inhibition) at 1uM” value is reported as 10.6%.
The same measure for `N=c1c(C(=O)NCC2CCCO2)cc2c(=O)n3ccccc3nc2n1Cc1ccco1` (centres unmarked): -83.1%; for `COc1cc(CN2CCN(c3ccccc3F)CC2)cc(OC)c1O`: 2.78%; for `CCOC(=O)C1CCCN(C(=O)c2cc(-c3ccc(C)cc3)on2)C1` (centres unmarked): -59.7%.
For the molecule `CCOc1cc(NC(=S)NCCCN2CCOCC2)c(OCC)cc1NC(=O)c1ccccc1`, the “hERG current change (%, negative = inhibition) at 1uM” value was 16.1%.
The same measure for `CCOCCCNC(=O)CNC(=S)N(Cc1ccccc1F)C1CCCCC1`: -6.79%; for `CCC(C)NCCCOc1ccc([N+](=O)[O-])cc1.O=C(O)C(=O)O` (centres unmarked): -73.7%; for `CCCCN1C(=N)C(CC)(CC)C(=O)NC1=O.Cl`: 27.4%.
With `COc1ccccc1CN1CCC(CNS(=O)(=O)c2cc(-c3cc(C)no3)ccc2OC)CC1`, the “hERG current change (%, negative = inhibition) at 1uM” value is -33.2%.
The same measure for `CC(C)(C)c1ccc(C(=O)C2CCCN(C3CCC3)C2)cc1` (centres unmarked): 10.7%; for `COc1ccc(NC2CCCN(C(=O)CSc3ccccc3)C2)cc1OC` (centres unmarked): 4.34%; for `Cc1ccc(C(=O)N/C(=C/c2ccc(C(C)C)cc2)C(=O)NCCCN2CCOCC2)cc1`: -22%.
Next, `O=C(N/C(=C\c1ccco1)C(=O)N1CCOCC1)c1ccc([N+](=O)[O-])cc1`: -55.9%.
Regarding `O=C(CN1C(=O)c2cccc3cccc(c23)C1=O)NCCCO`, the “hERG current change (%, negative = inhibition) at 1uM” value is reported as 9.32%.
Regarding `Cc1ccc2c(Cn3ccnc3)cc(=O)oc2c1C`, the “hERG current change (%, negative = inhibition) at 1uM” value was 15.6%.
The same measure for `Cc1ccc(CSc2nc3ccccc3c(=O)n2CCCC(=O)NCc2ccco2)cc1`: 1.62%.
`CCOC(=O)C1(Cc2ccc(Cl)cc2)CCN(Cc2nccn2CC)CC1`: the “hERG current change (%, negative = inhibition) at 1uM” value is -57%.
Next, `O=C(NCc1ccco1)C1CCN(S(=O)(=O)c2ccccc2C(F)(F)F)CC1`: 12.6%; `c1ccc(CCn2c(SCc3ccccc3)nnc2-c2ccncc2)cc1`: -12.4%; `CCN1CCN(CCC(=O)Nc2cccc(C)c2)CC1.Cl`: 9.56%.
Next, `CCOC(=O)C(C)(C)Sc1nc2c(cnn2-c2ccc(Cl)cc2)c(=O)[nH]1`: 4.97%; `CCN(CC)C(=O)CN1CCC(c2nc3cc(C)c(C)cc3[nH]2)CC1`: 11.1%; `CCC1CCC(N2CCN(c3ccc(F)cc3)CC2)CC1` (centres unmarked): -2.92%.
The same measure for `O=C(c1cc(F)ccc1F)C1CCCN(C(=O)CSc2ccccn2)C1` (centres unmarked): -3.1%; for `Fc1ccc2[nH]c3c(NCc4ccccc4)ncnc3c2c1`: 15.4%; for `CC(C)(C)SCCNC(=O)c1ccc(Cl)c([N+](=O)[O-])c1`: 8.24%.
In the case of `CCOC(=O)N1CCN(C(=O)/C(=C/c2ccc(OC)cc2)NC(=O)c2ccccc2)CC1`, the “hERG current change (%, negative = inhibition) at 1uM” value was determined as -27.1%.
For the molecule `CCOC(CNC(=O)Cn1nc(C)c2ccccc21)OCC`, the “hERG current change (%, negative = inhibition) at 1uM” value is recorded as 8.42%.
Next, `COC(=O)C1CCN(C(=O)Cc2ccc(C)cc2)CC1`: 10.2%.
Next, `N=c1c(C(=O)NC2CCCCC2)cc2c(=O)n3ccccc3nc2n1Cc1ccc(F)cc1`: -29.5%; `S=C(Nc1ccccc1Cl)N1CCC(c2ccccc2)C1` (centres unmarked): -6.92%; `CN(C)c1ccc(/C=C(\NC(=O)c2ccccc2)C(=O)NCCCn2ccnc2)cc1`: 9.45%.
Next, `CCOC(=O)C1(CCc2ccccc2)CCN(Cc2cc(OC)c(OC)cc2OC)CC1`: -68.1%; `Cc1c(C(=O)N2CCN(CCc3ccccn3)CC2)oc2ccc(Cl)cc12`: -84.6%; `O=c1c2cc(NC(=S)NCCN3CCCCCC3)ccc2nc2n1CCCCC2`: 7.57%.
Regarding `O=C1N(C2CCCC2)C[C@@H]2C[C@@H](c3cccn3-c3nccs3)N3CCC[C@@]123`, the “hERG current change (%, negative = inhibition) at 1uM” value is -60.3%.

(Values after paper PMC4336329 (PLoS ONE, 2015).)
